Source: PubChem BioAssay
In the library only some 4.3% were active in any assay of this set; here they are far more common.
MLL AF4-AF9 inh: inhibitors of human MLL-AF4/AF9 interaction; AID 651704; actives 0.47% (n = 350,000); AlphaScreen, biotin-AF4 peptide binding to FLAG-AF9; inhibition, % at 10 µM;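 active means every replicate reaching a set inhibition limit, whatever the replicate mean, cut at about 25% in these data; inconclusive means mean inhibition reaches that limit but some replicates miss it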;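 further: 0% = plate neutral control median and 100% = total signal loss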
Target sequence (P42568 whole entry, looked up): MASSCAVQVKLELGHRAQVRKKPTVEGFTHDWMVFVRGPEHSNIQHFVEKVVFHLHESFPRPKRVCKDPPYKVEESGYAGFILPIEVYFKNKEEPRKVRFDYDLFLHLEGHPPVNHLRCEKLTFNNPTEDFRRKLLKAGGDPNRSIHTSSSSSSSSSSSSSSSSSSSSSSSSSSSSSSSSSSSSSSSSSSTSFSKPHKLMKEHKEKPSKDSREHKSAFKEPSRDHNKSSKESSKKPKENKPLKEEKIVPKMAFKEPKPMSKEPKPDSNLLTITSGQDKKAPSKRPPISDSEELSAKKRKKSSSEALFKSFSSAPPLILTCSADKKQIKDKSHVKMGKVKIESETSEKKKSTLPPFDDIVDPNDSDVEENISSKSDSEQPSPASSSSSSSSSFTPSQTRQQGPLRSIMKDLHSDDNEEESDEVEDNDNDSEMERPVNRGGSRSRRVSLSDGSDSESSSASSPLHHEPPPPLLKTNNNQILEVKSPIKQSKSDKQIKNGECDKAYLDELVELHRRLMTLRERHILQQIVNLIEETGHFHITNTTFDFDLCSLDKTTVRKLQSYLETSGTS
FGF22 binding: FGF22 (human) thermal shift binding; Q9HCT0; recombinant FGF22 thermal shift, SYPRO orange fluorescence; percent of sucrose octasulfate shift, DMSO zero; activity (Tm shift, normalised), % at 9.99 µM; actives 1.5% (n = 340,000); AID 651658;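 active means mean Tm shift, scaled 0 neutral to 100 positive control, at about 1.3% or above, every replicate too, limit read from the data; inconclusive means no clear call, values can overlap the other calls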
Target sequence (Q9HCT0 whole entry, looked up): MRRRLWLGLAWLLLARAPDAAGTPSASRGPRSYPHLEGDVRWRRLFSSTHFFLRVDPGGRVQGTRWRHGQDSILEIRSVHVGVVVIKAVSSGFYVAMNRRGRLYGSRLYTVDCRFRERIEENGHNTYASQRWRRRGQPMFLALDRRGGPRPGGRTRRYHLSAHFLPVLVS
esBAF inh: inhibitors of esBAF chromatin remodeling in mouse ES cells. Bmi1-luciferase knock-in reporter, 24 h; 100% = twice the neutral-well signal. reporter increase, % at 12.5 µM. actives 2% (n = 350,000); in the data active means activation above about 40%; inconclusive means no clear call, values can overlap the other calls;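 further: 0% = median of the plate's neutral control wells and 100% = double that signal; a rise in the Bmi1 reporter signal indicates esBAF inhibition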
SMARCA2 act: activators of SMARCA2 function; activation, % at 9.1 µM; MG213 cells, MMTV-luciferase reporter, dexamethasone, overnight; actives 1% (n = 370,000); in the data active means activation above about 7.8%;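 further: 0% = vehicle wells and 100% = reference activator wells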
Wnt act: activators of Wnt/beta-catenin signaling; Wnt/beta-catenin reporter cell assay, activator, plate reader; activation, % at 9.35 µM; actives 1.2% (n = 300,000); in the data active means activation above about 30%, passing the limit was not always enough; inconclusive means no clear call, values can overlap the other calls;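 further: 0% = neutral control wells and 100% = positive control wells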
MITF act: MITF TRPM1 promoter activation in melanoma cells. SK-MEL-5 TRPM1-promoter luciferase, 24 h; % of positive control, neutral wells = 0. activation, % at 12.5 µM. actives 0.75% (n = 300,000). AID 588334;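 active means mean activation of at least 80% with every replicate also reaching 80%; inconclusive means mean reaches 80% but some replicate falls short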;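 further: 0% = neutral control wells and 100% = parthenolide positive control wells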
SMARCA2 conf: confirmation of SMARCA2 (BRM) function activators; shares compounds with SMARCA2 act; MG213 cells, MMTV-luciferase with dexamethasone, luminescence, overnight; MG213 cells expressing E1A, Rb sequestered; DMSO wells 0%, reference activator 100%; activation, % at 9.1 µM; actives 30% (n = 3,500); AID 652260;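 active means activation above its plate's cutoff, the mean activation of tested wells plus 3 SD, cut at about 7.9% in these data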
GAL4-VP16 Luc: activates GAL4-VP16 luciferase, flagging SMARCA2 activator hits; shares compounds with SMARCA2 act; HEK293 GAL4-VP16 pG5luc reporter, luciferase luminescence; scaled: DMSO wells 0%, SAHA wells 100%; activation, % at 9.1 µM; actives 41% (n = 3,500); AID 686939;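 active means activation above the solvent-only control well mean plus 3 SD, averaged across control plates, cut at about 5.2% in these data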
* = called active by the depositor; ? = inconclusive; · = no result shown.

SMILES | MLL AF4-AF9 inh | FGF22 binding | esBAF inh | SMARCA2 act | Wnt act | MITF act | SMARCA2 conf | GAL4-VP16 Luc
COc1cc(/C=C/c2nc3ccccc3s2)cc(OC)c1O | 8 | 0 | 40 | 11* | 10 | 39 | 3 | 2
CC(=O)C1CCC2C3CC(O)C4=CC(=O)CCC4(C)C3C(=O)CC12C (stereo not drawn) | -8 | 1 | 8 | -3 | -3 | -2 | · | ·
CN(C)CCN1C(=O)c2cccc3cc([N+](=O)[O-])cc(c23)C1=O | 0 | 0 | · | 15* | -17 | · | 11* | 7.2*
CCC(=O)N1[C@H](C#N)[C@@H](c2ccccc2-c2cccc(C)c2)[C@H]1CO | 0 | 0 | · | · | · | · | · | ·
O=C(Nc1ccc(Cc2ccncc2)cc1)c1ccc(Br)o1 | · | · | 19 | 1 | 2 | 28 | · | ·
CC(C)C[C@@H](CSc1ccc(Br)cc1)N1CCN(C)CCC1=O | 3 | 0 | 44* | 8.2* | 12 | 81* | 9.0* | 9.2*
CCC(=O)Nc1ccc2c(c1)C(=O)N(C)C[C@@H](OC)[C@H](C)CN(C(=O)Cc1cccnc1)[C@H](C)CO2 | -2 | 0 | 3 | · | · | · | · | ·
Cc1cc(NS(=O)(=O)c2ccc(NC(=O)CSc3nnc(-c4ccccn4)n3Cc3ccco3)cc2)nc(C)n1 | · | · | · | -5 | · | · | · | ·
C[C@@H]1CN([C@@H](C)CO)C(=O)Cc2cc(NC(=O)c3ccncc3)ccc2O[C@H]1CN(C)C(=O)Nc1ccc(C(F)(F)F)cc1 | -1 | 0 | -2 | · | · | · | · | ·
CCN(CC)c1ccc(/C=N/Nc2nc(C)cc(C)n2)cc1 | 11 | -1 | · | 8.1* | 10 | · | -4 | 1
CCOC(=O)c1ccc(COc2ccc(C(C)C)cc2)o1 | -6 | 0 | · | 10* | ? | 66 | 13* | 14*
Cc1ccc2nc(-c3ccc(SCC(=O)N4CCc5ccccc54)nc3)[nH]c2c1 | -12 | 0 | · | 9.1* | 20 | 63 | 12* | 13*
O=C(C(=O)N1CCC(CNC(=O)c2ccccc2F)CC1)c1cc2ccccc2o1 | -3 | 0 | · | 2 | -4 | · | · | ·
N#CC1=C(N)Oc2ccc3ccc(O)cc3c2C1c1cccnc1 (stereo not drawn) | -5 | 0 | 0 | -2 | -3 | -22 | · | ·
c1ccc(Nc2nc3ccccc3o2)cc1 | · | · | 17 | 13* | · | 34 | 6 | 8.4*
CC(C)NC(=O)N(C)C[C@@H]1Oc2cc(C#Cc3cccc(F)c3)ccc2S(=O)(=O)N([C@H](C)CO)C[C@H]1C | 1 | 0 | 6 | · | · | · | · | ·
CC(=Nc1cccc(O)c1)c1sc2ccccc2c1O | -5 | 0 | 82* | 14* | 20 | 55 | 8.1* | 13*
C[C@H](CO)N1C[C@H](C)[C@@H](CN(C)S(=O)(=O)c2ccc(F)cc2)Oc2ccc(NS(C)(=O)=O)cc2CC1=O | -3 | 0 | -2 | · | · | · | · | ·
C[C@H]1CN([C@@H](C)CO)C(=O)c2cccc(NC(=O)c3ccncc3)c2O[C@H]1CN(C)S(C)(=O)=O | -4 | 0 | -3 | · | · | · | · | ·
Cc1c(NC(=O)C2CCCO2)cccc1[N+](=O)[O-] (stereo not drawn) | · | · | · | 9.5* | · | -9 | 2 | 0
O=[N+]([O-])c1cccc(/C=N\N=C2c3ccccc3-c3ccccc32)c1O | 1 | 0 | · | -1 | 0 | -3 | · | ·
C[C@@H]1CN([C@H](C)CO)C(=O)Cc2cc(NC(=O)Cn3cnnn3)ccc2O[C@@H]1CN(C)Cc1ccc(C(F)(F)F)cc1 | 0 | · | -1 | · | · | · | · | ·
C[C@@H](O)C#Cc1cnc2c(c1)C(=O)N([C@@H](C)CO)C[C@H](C)[C@@H](CN(C)C(=O)c1ccccc1F)O2 | -1 | 0 | -1 | · | · | · | · | ·
C[C@@H]1COc2cc(N3CCC[C@H]3CO)ccc2S(=O)(=O)N1 | -1 | 0 | · | 8.0* | -3 | · | -4 | -1
COc1cc(/C=C/c2ccc3cccc(O)c3n2)cc(Br)c1OC | -4 | 0 | 66* | 8.4* | ? | -1 | -13 | 34*
SMILES | MLL AF4-AF9 inh | FGF22 binding | esBAF inh | SMARCA2 act | Wnt act | MITF act | SMARCA2 conf | GAL4-VP16 Luc
Cc1nc2ccc(-c3nc4ccccc4[nH]3)cc2[nH]1 | -1 | 0 | · | 16* | ? | 55 | 14* | 12*
CCc1ccc(/C=N/Nc2ncnc3nc[nH]c23)cc1 | 1 | 0 | 8 | 8.3* | 53* | 62 | 6 | 13*
O=C(Nc1ccc(N=Nc2ccccc2)cc1)c1ccc(Cl)cc1Cl | · | · | 9 | -2 | · | 17 | · | ·
O=C(Nc1ccc2oc(-c3ccncc3)nc2c1)c1ccccc1F | · | · | 39 | 1 | · | 40 | · | ·
O=S(=O)(c1cccc(-c2n[nH]c(=S)n2C2CCCC2)c1)N1CCOCC1 | -6 | 0 | · | 8.8* | -2 | -3 | -1 | 0
Cc1c(/C=C/C(=O)c2ccccc2)cnn1C | · | · | 32 | 4 | · | · | · | ·
O=C(COc1ccccc1Cl)OCC(=O)N1CCN(S(=O)(=O)c2ccccc2)CC1 | · | · | -9 | 11* | -6 | -9 | -2 | 0
COc1c(C)cccc1C(=O)Nc1ccc(N2CCOCC2)c(Cl)c1 | · | · | 59* | 8.5* | · | 89* | 3 | 14*
O=C(Nc1ccccc1)Nc1ccc2snnc2c1 | · | · | 32 | 2 | 5 | · | · | ·
CCN(CC)c1ccc(NC(=O)c2ccc3c(c2)OCO3)cc1 | 16 | -1 | ? | 10* | 14 | · | 4 | 11*
O=C(c1cc(-c2ccc(O)cc2)on1)N1CCc2ccccc2C1 | -3 | · | 22 | -1 | 2 | 21 | · | ·
COC(=O)c1cc(=O)n(Cc2cccs2)c(=Nc2ccc(F)cc2)s1 | 9 | 0 | -3 | -2 | -2 | · | · | ·
CCC(=O)Nc1cc(C(=O)OCC(=O)c2ccc(Cl)cc2Cl)ccc1C | · | · | 3 | -2 | · | 0 | · | ·
NC(=O)c1ccsc1NC(=O)c1coc2ccccc2c1=O | -10 | 0 | · | 9.0* | ? | 57 | 23* | 8.9*
O=C(COc1ccccc1)Nc1cccc(-c2nc3ccccc3[nH]2)c1 | · | · | · | 9.2* | · | 13 | 6 | 4
CN1CCCCN2[C@H](C1)[C@@H](c1ccc(-c3cccnc3)cc1)[C@@H]2CO | 1 | -1 | -1 | · | · | · | · | ·
COc1ccc(/C=C2/SC(=S)N(CCCC(=O)Nc3cccc(O)c3)C2=O)cc1 | 10 | 0 | -62 | -5 | 6 | -7 | · | ·
COc1ccc(OC)c(Cc2nnc(CCC(=O)N3CCC(N4CCCCC4)CC3)o2)c1 | 9 | 0 | · | -4 | -1 | 6 | · | ·
N[C@@H](CO)c1nnc([C@H](CCC(=O)O)NC(=O)C2CCNCC2)o1 | -2 | 0 | -5 | 1 | -2 | -5 | · | ·
N#C/C(=C/c1cccs1)c1nc2ccccc2[nH]1 | · | · | 134* | 9.3* | · | 3 | 24* | 4
